Compound activity deposited in PubChem by Sanford-Burnham Center for Chemical Genomics.
The list is not random: actives were taken first. Their share in the collection is about 6.3%.
tim23-1 inh – inhibits growth of tim23-1 mutant yeast; S. cerevisiae tim23-1 growth, BacTiter-Glo luminescence, 24 h; inhibition, % at 20 µM; 330,000 tested, 1.3% active; AID 463212;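 active = growth inhibition of the mutant yeast at or above 50%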;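 note: temperature-sensitive mutant grown at 25 °C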
MPTP inh – permeability transition pore inhibition; isolated mouse mitochondria, Ca2+ swelling absorbance, 30 min; inhibition, % at 10 µM; 360,000 tested, 1.4% active; AID 602449;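 active = inhibition of 50% or more, scaled per plate between neutral and stimulator controls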
tim10-1 inh – inhibits growth of tim10-1 mutant yeast; 330,000 tested, 2.2% active; inhibition, % at 20 µM; S. cerevisiae tim10-1 ts strain growth, BacTiter-Glo, 24 h;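 active = inhibition of at least 40%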;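 note: mutant grown at 25 °C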
TIM10 inh – inhibits growth of TIM10 yeast strain; S. cerevisiae TIM10 strain growth, BacTiter-Glo luminescence, 24 h; inhibition, % at 10 µM; 330,000 tested, 1.4% active; AID 463195;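 active = inhibition of 40% or more at the single tested concentration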;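 note: wild-type TIM10 isogenic control strain grown at permissive 25 °C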
Mdm2-MdmX inh – inhibitors of human Mdm2/MdmX interaction; O15151+Q00987; SaOS-2 split-luciferase Mdm2/MdmX complementation, luminescence; inhibition, % at 8 µM; 330,000 tested, 3% active; AID 485346;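 active = inhibition of at least 50% at 8 µM in the primary screen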
Target sequence (O15151 whole entry, looked up): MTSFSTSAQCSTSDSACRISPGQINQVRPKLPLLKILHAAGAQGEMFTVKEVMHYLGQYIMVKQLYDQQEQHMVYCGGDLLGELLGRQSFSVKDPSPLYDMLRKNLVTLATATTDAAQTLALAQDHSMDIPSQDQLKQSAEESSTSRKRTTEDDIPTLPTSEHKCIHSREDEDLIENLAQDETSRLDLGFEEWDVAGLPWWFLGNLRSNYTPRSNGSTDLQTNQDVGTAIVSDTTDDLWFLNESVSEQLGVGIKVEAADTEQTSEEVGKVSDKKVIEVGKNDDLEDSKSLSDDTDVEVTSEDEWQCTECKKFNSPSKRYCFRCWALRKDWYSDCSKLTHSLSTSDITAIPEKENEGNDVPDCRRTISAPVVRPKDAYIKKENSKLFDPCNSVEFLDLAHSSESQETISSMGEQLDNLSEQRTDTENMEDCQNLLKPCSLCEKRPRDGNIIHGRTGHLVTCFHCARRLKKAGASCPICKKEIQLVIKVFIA
Target sequence (Q00987 whole entry, looked up): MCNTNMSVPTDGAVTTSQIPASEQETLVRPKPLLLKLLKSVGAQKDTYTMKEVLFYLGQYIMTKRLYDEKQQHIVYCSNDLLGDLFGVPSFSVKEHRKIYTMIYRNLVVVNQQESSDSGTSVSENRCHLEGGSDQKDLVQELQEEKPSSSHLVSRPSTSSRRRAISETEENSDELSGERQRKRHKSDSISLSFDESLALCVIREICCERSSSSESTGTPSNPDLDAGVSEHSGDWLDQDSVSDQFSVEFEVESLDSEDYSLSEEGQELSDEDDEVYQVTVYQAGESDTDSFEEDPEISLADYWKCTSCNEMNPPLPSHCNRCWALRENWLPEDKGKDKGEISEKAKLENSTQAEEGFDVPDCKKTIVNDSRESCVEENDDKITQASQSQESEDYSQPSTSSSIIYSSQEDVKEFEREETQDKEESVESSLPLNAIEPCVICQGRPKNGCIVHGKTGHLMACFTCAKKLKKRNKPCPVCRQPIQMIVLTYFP
Mdm2 MdmX conf – confirmation of human Mdm2/MdmX interaction inhibitors | inhibition, % at 8 µM | shares compounds with Mdm2-MdmX inh | 10,000 tested, 55% active | Mdm2-MdmX binding, luminescent assay; in the data active = inhibition above about 40%
FLuc counter – inhibits full-length luciferase, flagging false Mdm2/MdmX hits; shares compounds with Mdm2-MdmX inh; SaOS-2 full-length luciferase counterscreen, luminescence; inhibition, % at 8 µM; 6,200 tested, 77% active;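 active = mean inhibition at 8 µM reaching about 37%, which flags the compound as non-specific, limit read from the data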;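 note: p53-null SaOS-2 cells with luciferase driven by a doxycycline-inducible promoter; compound on cells about two nights before reading with doxycycline added after day one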
A number is an active result; i = inactive; nt = no result given.

SMILES | tim23-1 inh | MPTP inh | tim10-1 inh | TIM10 inh | Mdm2-MdmX inh | Mdm2 MdmX conf | others
CC(C)(C)c1cc(Cl)c(O)c(NC(=S)NC(=O)c2cccnc2)c1 | i | i | i | i | 57.3 | 52.6 | FLuc counter=i
Cc1ccc2[nH]c(=O)c3cc(C(=O)N(CCCOC(C)C)Cc4ccco4)sc3c2c1 | i | i | i | i | 69.0 | i
CC(=O)c1nn(-c2cccc(Br)c2)cc1C(=O)c1ccccc1 | i | i | i | i | i | nt
CC1CCCCC1NC(=O)C1CCC(CNS(=O)(=O)c2ccc3c(c2)C(C)(C)C(=O)N3C)CC1 (configuration not stated) | nt | i | nt | nt | nt | nt
COc1ccccc1OCCn1nc2ccccc2c1OC | nt | i | nt | nt | nt | nt
OCCNc1ncnc2c1ncn2[C@H]1CN(Cc2ccc3c(c2)OCO3)C[C@@H](CO)O1 | nt | i | nt | nt | nt | nt
C[C@@H]1CN([C@@H](C)CO)C(=O)CCCn2cc(nn2)CO[C@H]1CN(C)C(=O)c1ccc2ccn(C)c2c1 | nt | i | nt | nt | nt | nt
CN(C)CCCNC(=O)c1ccc(-c2nc(-c3ccc(Cl)cc3)cs2)cc1 | i | i | i | i | 87 | 94 | FLuc counter=i
COC(=O)c1c(NC(=S)NN2CCOCC2)sc2c1CCCC2 | i | i | i | i | i | nt
COc1cccc(/C=C2\SC(=O)N(CCC(=O)N3CCCCC3CCO)C2=O)c1 (configuration not stated) | i | i | i | i | i | nt
CCOc1ccc(C(=O)Nc2ccc(NC(=O)c3ccco3)c(Cl)c2)cc1Cl | i | i | i | i | 62 | 49 | FLuc counter=94
COc1ccc(-c2cc3c(=O)n(CC(=O)NCc4ccc(F)cc4)ncn3n2)cc1 | i | i | i | i | 86 | i
CCOc1cccc2sc(N(CCCN(C)C)C(=O)c3ccc(C(=O)c4ccccc4)cc3)nc12 | i | i | i | i | 51.4 | i
COc1ccc(N2CCN(CCCn3c(=S)[nH]c4ccccc4c3=O)CC2)cc1 | i | i | i | i | 86 | 67 | FLuc counter=47
CCOc1ccc(-n2c(-c3ccc(OC)cc3)c[n+]3c2CCCCC3)cc1 | i | i | i | i | 56 | 47 | FLuc counter=46
COc1cccc(-c2nnc3sc(-c4ccc(C)cc4)nn23)c1 | i | nt | i | i | 56 | 60 | FLuc counter=47
CN(NC(=O)c1cccc(Cl)c1)c1nc(-c2ccccc2)nnc1C(F)(F)F | i | i | i | i | 59 | 57 | FLuc counter=53
COc1cc(CN2C[C@@H](CO)O[C@@H](n3cnc4c(N5CCOCC5)ncnc43)C2)cc(OC)c1OC | nt | i | nt | nt | nt | nt
C=CCn1c(N)c(C(=O)Nc2ccc(C)c(C)c2)c2nc3ccccc3nc21 | i | i | i | i | i | nt
C/C(=N\NC(=O)c1ccccc1O)c1ccc(NC(=O)Cc2ccccc2)cc1 | i | i | i | i | 50.7 | i
CCOc1ccc(OCC)c(NC(=O)CN2CCN(CC)CC2)c1 | i | i | i | i | i | nt
C=CC(=O)Nc1sc2c(c1C(N)=O)CCCC2 | i | i | i | i | 53 | i
COc1ccc(-c2cc(C)no2)cc1S(=O)(=O)NCCCN(C)Cc1ccccc1 | i | i | i | i | i | nt
Cc1ccc(N(C(=O)Cc2c[nH]c3ccccc23)C(C(=O)NC2CCCCC2)c2ccco2)cc1 (configuration not stated) | i | i | i | i | 55 | 40 | FLuc counter=86
CCOC(=O)[C@]12CCC=C1N(Cc1cccc3ccccc13)C(=O)[C@H](CC(=O)N1CCN(C(=O)c3ccco3)CC1)C2 | nt | i | nt | nt | nt | nt
SMILES | tim23-1 inh | MPTP inh | tim10-1 inh | TIM10 inh | Mdm2-MdmX inh | Mdm2 MdmX conf | others
Cc1ccccc1NC(=O)NCCc1ccc(Cl)cc1 | i | i | i | i | i | nt
O=C(NCc1ccccc1)C1C(=O)Nc2ccccc2C(=O)N1c1ccc2c(c1)OCCO2 (configuration not stated) | nt | i | nt | nt | nt | nt
CCOC(=O)CCCCCC(=O)Nc1ccc2c(c1)C(=O)N([C@H](C)CO)C[C@H](C)[C@H](CN(C)C(=O)C1CCCCC1)OCCCC[C@@H](C)O2 | nt | i | nt | nt | nt | nt
CC(=O)Nc1ccc(N/C(N)=N/c2nc(C)cc(C)n2)cc1 | i | i | i | i | i | nt
CCCOc1ccc(CNC(=O)c2ccc3nc(N4CCOCC4)sc3c2)cc1 | i | i | i | i | 51.2 | i
CCOc1ccccc1NC(=O)c1cccc(NC(=O)c2ccco2)c1 | i | i | i | i | 62 | 67 | FLuc counter=64
CCN1C[C@@H]2[C@@H]3C(=O)N(Cc4ccccc4)C(=O)[C@@H]3[C@](CC)(C1=O)N2C(=O)c1ccc(Cl)c(Cl)c1 | nt | i | nt | nt | nt | nt
CCNC(=O)C1(C)CCN(C(=O)c2ccccc2OC(F)(F)F)C1 (configuration not stated) | nt | i | nt | nt | nt | nt
C=CC(=O)Nc1ccc(CN2C(=O)N(c3c(Cl)c(OC)cc(OC)c3Cl)Cc3cnc(NCCCCN(CC)CC)nc32)cc1 | i | i | i | i | 71 | 45 | FLuc counter=55
O=C(CS(=O)(=O)c1ccc(Cl)cc1)Nc1nccs1 | nt | i | nt | nt | nt | nt
CC(C)c1ccc(/C=C2\SC(=S)N(CCC(=O)N3CCCCC3CCO)C2=O)cc1 (configuration not stated) | i | i | i | i | 61.7 | 50.3 | FLuc counter=i
CCOC(=O)COn1c(=O)c(-c2ccc(OC)c(OC)c2)[n+]([O-])c2ccccc21 | i | nt | i | i | 93 | i
CCOC(=O)C1CCCN(C(=O)c2ccc3ccccc3c2)CC1 (configuration not stated) | nt | i | nt | nt | nt | nt
NNc1ccc2c(C(F)(F)F)cc(C(F)(F)F)nc2n1 | i | i | i | i | i | nt
CC(C)Oc1ccc(C(CCN)C2CCCCC2)cc1 (configuration not stated) | i | i | i | i | 88 | 42 | FLuc counter=65
CC(=O)N1c2ccc(C)cc2C(c2ccccc2)CC1C (configuration not stated) | i | i | i | i | 74 | i | FLuc counter=71
COc1cc2ccccc2cc1C(=O)Nc1sc2c(c1C(N)=O)CCN(C(C)C)C2 | i | i | i | i | 100 | 42 | FLuc counter=48
Oc1ccc(N=Nc2ccc3c(c2)OCCO3)c2cccnc12 | i | i | i | i | 77.4 | 89.3 | FLuc counter=52.6
Nn1c(COc2ccccc2F)nnc1SCC(=O)NCC1CCCO1 (configuration not stated) | nt | i | nt | nt | nt | nt
C/C(=N\NC(=O)c1nnn(-c2nonc2N)c1-c1ccccc1)c1ccccc1O | i | i | i | i | 82 | 84 | FLuc counter=51
CCOC(=O)c1c(C)n(-c2ccc(C)cc2)c2ccc(OCC(O)CNCC3CCCO3)cc12 (configuration not stated) | i | i | i | i | 78 | 42 | FLuc counter=62
CC(C)(C)N(Cc1cc2ccccc2[nH]c1=O)C(=O)C1CCCCC1 | i | i | i | i | 62 | 64 | FLuc counter=89
COc1ccc(CNCCNC(=O)c2nonc2N)cc1OC | i | i | i | i | i | nt
